Compound activity as filed in PubChem.
Sampled rows, rich in hits. Any-hit rate of the full collection: about 2.2%.
ADAM17 inh = ADAM17 inhibitors, primary screen, biochemical, QFRET; Disintegrin and metalloproteinase domain-containing protein 17 (Homo sapiens), P78536; recombinant ADAM17, EDANS/DABCYL FRET peptide cleavage; inhibition, % at 6.95 µM; 0.83% of 370,000 active; AID 720648, 2013;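 active means inhibition above the mean of compounds lying between control limits plus 3 SD, set per campaign, cut at about 8.5% in these data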
ADAM10 inh = human ADAM10 inhibitors, primary screen, biochemical, QFRET, HTS; Disintegrin and metalloproteinase domain-containing protein 10 (Homo sapiens), O14672; recombinant ADAM10, EDANS/DABCYL FRET peptide cleavage, 3 h; inhibition, % at 7 µM; 0.62% of 370,000 active; AID 720582, 2013;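 active means inhibition above a per-campaign cutoff equal to the mean of compounds falling between control-based bounds plus 3 SD, cut at about 20% in these data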
proKLK7 act = proKLK7 zymogen activators, primary screen, biochemical, fluorescence intensity | activation, % at 7 µM | Kallikrein-7 (Homo sapiens), P49862 | AID 652039, 2013 | purified proKLK7, EDANS-DABCYL substrate fluorescence; 100% is mature enzyme control, 0% vehicle | 0.9% of 370,000 active;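 active means activation above the mean of all tested compounds plus 3 SD, computed per campaign excluding outliers beyond control limits, cut at about 13% in these data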
GC-B act = human GC-B receptor activators, primary screen, HEK293 GC-B cells, cGMP TR-FRET, EC30 CNP; 0% at EC30 CNP, 100% saturating CNP; Atrial natriuretic peptide receptor 2 (Homo sapiens), P20594; activation, % at 10 µM; 0.11% of 370,000 active; AID 1920062, 2024;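 active means activation at 10 µM reaching about 35% in either raw or pattern-adjusted values, limit read from the data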
Target sequence (P20594 whole entry, looked up): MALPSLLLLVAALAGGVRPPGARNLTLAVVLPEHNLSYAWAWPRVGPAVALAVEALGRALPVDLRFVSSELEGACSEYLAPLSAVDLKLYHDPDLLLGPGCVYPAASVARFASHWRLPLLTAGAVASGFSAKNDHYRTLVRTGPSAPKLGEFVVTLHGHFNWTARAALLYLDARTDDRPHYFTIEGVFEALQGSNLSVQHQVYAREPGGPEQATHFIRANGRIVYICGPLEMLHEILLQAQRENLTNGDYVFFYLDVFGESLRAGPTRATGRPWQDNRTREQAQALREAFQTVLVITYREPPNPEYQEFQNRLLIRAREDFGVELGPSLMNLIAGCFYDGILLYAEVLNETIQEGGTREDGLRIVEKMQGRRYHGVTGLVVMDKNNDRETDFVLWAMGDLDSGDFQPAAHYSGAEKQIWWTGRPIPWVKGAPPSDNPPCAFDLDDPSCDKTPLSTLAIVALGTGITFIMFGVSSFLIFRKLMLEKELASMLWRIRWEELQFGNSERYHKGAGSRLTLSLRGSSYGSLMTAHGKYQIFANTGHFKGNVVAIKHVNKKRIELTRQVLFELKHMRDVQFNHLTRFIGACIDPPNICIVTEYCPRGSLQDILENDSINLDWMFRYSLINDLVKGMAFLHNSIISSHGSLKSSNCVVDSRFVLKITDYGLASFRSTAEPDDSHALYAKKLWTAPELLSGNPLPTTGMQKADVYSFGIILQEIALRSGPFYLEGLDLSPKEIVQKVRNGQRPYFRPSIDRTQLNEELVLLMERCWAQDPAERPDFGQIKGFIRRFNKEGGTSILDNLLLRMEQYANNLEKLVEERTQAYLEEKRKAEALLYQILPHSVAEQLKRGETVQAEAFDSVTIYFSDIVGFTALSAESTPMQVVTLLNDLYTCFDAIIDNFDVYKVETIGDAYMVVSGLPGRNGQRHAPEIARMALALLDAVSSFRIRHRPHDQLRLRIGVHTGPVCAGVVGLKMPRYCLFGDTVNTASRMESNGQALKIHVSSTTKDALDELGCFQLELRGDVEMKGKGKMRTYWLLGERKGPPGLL
NPR1 activator = GC-A stimulated cGMP production enhancers – HEK293 GC-A cells, cGMP TR-FRET, EC30 ANP, primary screen; 0.14% of 370,000 active; 0% at EC30 ANP, 100% saturating ANP; Atrial natriuretic peptide receptor 1 (Homo sapiens), P16066; activation, % at 10 µM; in the data active means activation above about 40%
ADAM10 counter = ADAM10 inhibitors, counter-screen for ADAM17 exosite inhibitor project, biochemical, FRET, human ADAM10 | shares compounds with ADAM17 inh | recombinant ADAM10, EDANS/DABCYL FRET peptide cleavage, 3 h | 47% of 2,900 active | inhibition, % at 6.95 µM;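 active means mean inhibition over the triplicate runs exceeds the activity threshold set in the earlier primary screen, cut at about 20% in these data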
ADAM17 confirm = ADAM17 inhibitors, hit retest, confirmation, biochemical, QFRET peptide cleavage. inhibition, % at 6.95 µM. AID 743257, 2014. shares compounds with ADAM17 inh. 65% of 2,900 active. recombinant ADAM17, EDANS/DABCYL QFRET peptide cleavage;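 active means mean inhibition across replicates above the hit cutoff set in the primary screen, cut at about 8.5% in these data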
Hits are given with their value; – = inactive; · = no result shown.

SMILES | ADAM17 inh | ADAM10 inh | proKLK7 act | GC-B act | NPR1 activator | ADAM10 counter | ADAM17 confirm
CC1(Cc2cc(Cl)ccc2C(F)(F)F)C(=O)Nc2cc(C(F)(F)F)ccc21 (stereo not given) | – | – | – | – | – | · | ·
CCCCCCCCN1C(=O)[C@@H](CC(=O)NCc2cccs2)C[C@@]2(C(=O)OC)C1=C[C@H](COCc1ccccc1)O[C@@H]2C | – | – | – | – | – | · | ·
CC(=O)Nc1cc(-c2cccc(CO)c2)cn2c(-c3ccc(C(C)=O)cc3)cnc12 | – | – | – | – | – | · | ·
C[C@@H]1CCN(C2CC2)S(=O)(=O)c2c(cccc2N2CC[C@@H](N(C)C)C2)O1 | – | – | – | – | – | · | ·
CN(C)S(=O)(=O)c1cc(NC(=O)CSc2nn(-c3ccc(Cl)cc3)c(=S)s2)ccc1Cl | – | – | – | – | – | · | ·
CCOC(=O)N1CCN(CCC(=O)Nc2ccc(C)cc2)CC1 | – | – | – | – | – | · | ·
O=C(Nc1cccc(OC(F)(F)F)c1)C1Cc2c(-c3cccc(F)c3)ccnc2O1 (stereo not given) | 12 | – | – | – | – | 35 | 19
COc1ccc(C2NCCc3cc(OC)c(OC)cc32)cc1OC (stereo not given) | – | – | – | – | – | · | ·
COc1ccc(C(CNC(=O)c2cccc(N(C)C)c2)N2CCCC2)cc1 (stereo not given) | 9.4 | – | – | – | – | – | –
CC(OP(=O)(O)C(NC(=O)[C@H](Cc1ccc(O)cc1)NC(=O)OC(C)(C)C)C(C)C)C(=O)O (stereo not given in full) | – | – | · | – | – | · | ·
Cc1onc(-c2ccccc2)c1C(=O)Nc1ccc(Cl)c(S(=O)(=O)N2CCOCC2)c1 | 11 | – | – | – | – | – | –
COC(=O)C12C=C3CC(C)=C3C(=O)N1Cc1[nH]c3ccccc3c1C2 (stereo not given) | – | – | – | – | – | · | ·
COc1cccc(C(=O)c2c(-c3ccccc3)ncc3cc(OC)c(OC)cc23)c1 | 13 | – | – | – | – | – | 19
O=C(CSc1nc2ccccc2o1)NN=C/C=C/c1ccccc1 | 9.5 | – | – | – | – | – | 16
O=C(N[C@@H](Cc1ccccc1)C(=O)OCc1ccccc1)c1nc[nH]c1C(=O)N1CCN(c2ccccc2)CC1 | 11 | – | – | – | – | 27 | 15
CC(C)(C)OC(=O)NCCCC[C@H](NC(=O)c1nc[nH]c1C(=O)NCc1ccccc1)C(=O)OC(C)(C)C | 9.2 | – | – | – | – | 35 | 20
O=C(CN1C(=O)c2ccccc2S1(=O)=O)Nc1cc(S(=O)(=O)N2CCCCC2)ccc1Cl | 10 | – | – | – | – | – | 13
COc1ccc(NC(=O)C(OC(=O)c2ccc([N+](=O)[O-])o2)c2ccccc2)cc1Cl (stereo not given) | 9.8 | – | – | – | – | 25 | 12
CCn1c2ccccc2c2cc(NC(=O)CSc3nnc(-c4ccc(OC)c(OC)c4)n3N)ccc21 | – | – | – | – | – | · | ·
COc1cc2oc(=O)c(Br)c(C)c2c(OC)c1OC | – | – | – | – | – | · | ·
CCC(NC(=O)C1CCCN(c2ncccn2)C1)c1ccccc1 (stereo not given) | – | – | – | – | – | · | ·
O=C(NCCc1ccccn1)c1ccc2c(c1)ncn2C1CCCCC1 | – | – | – | – | – | · | ·
Cc1cccc(C)c1NC(=O)C1(C)CSCC(=O)N1CCc1c[nH]c2ccccc12 (stereo not given) | 11 | – | – | – | – | – | –
CC1=C(C(=O)N(C)C)CC(CC(=O)NCCCCc2ccccc2)C(=O)N1Cc1ccc(C(C)(C)C)cc1 (stereo not given) | 11 | – | – | – | – | 26 | 12
CCOC(=O)/C(=N/Nc1ccccc1)c1csc(Nc2ccccc2)n1 | 11.1 | – | – | – | – | – | –
SMILES | ADAM17 inh | ADAM10 inh | proKLK7 act | GC-B act | NPR1 activator | ADAM10 counter | ADAM17 confirm
Cc1cccc(C(=O)Nc2nc3ncccn3c2-c2ccc(F)c(F)c2)c1 | – | – | – | – | – | · | ·
C#CCCCN([C@H](C(=O)OC)C(C)C)S(=O)(=O)c1ccc(F)cc1Br | – | – | – | – | – | · | ·
O=C(c1[nH]c(C(F)(F)F)nc1-c1ccccc1)N1CCC(Cc2ccccc2)CC1 | 12.3 | – | – | – | – | – | –
Cc1ccc(S(=O)(=O)N2CCN(C(=O)COC(=O)CCOc3ccccc3)CC2)c(C)c1 | – | – | – | – | – | · | ·
C=C(C)C(=O)Nc1cccc(C2=NOC3(C2)C[C@H](C(N)=O)N(C(=O)/C=C/C)C3)c1 (stereo not given in full) | 9.9 | – | – | – | – | – | –
O=C(COC(=O)c1ccccc1F)Nc1ccc2c(c1)OCCO2 | – | – | – | – | – | · | ·
CCOc1cc(CNCCO)cc(Br)c1OCc1ccc(Cl)cc1 | 12.0 | – | – | – | – | – | –
CC/C(C)=N/Nc1nc2c(c(=O)[nH]c(=O)n2C)n1Cc1ccccc1 | 9.1 | – | – | – | – | – | –
COc1ccc(OCCOc2ccc(C)nc2[N+](=O)[O-])cc1 | – | – | – | – | – | · | ·
CN(C)c1ccc(S(=O)(=O)NCC(=O)OCC(=O)Nc2cc(Cl)cc(Cl)c2)cc1[N+](=O)[O-] | 9.9 | – | – | – | – | 42 | 23
CC(C)NC(=O)N(C)C[C@H]1Oc2ccc(NC(=O)Nc3ccccc3)cc2C(=O)N([C@@H](C)CO)C[C@@H]1C | 11 | – | – | – | – | – | –
CCc1ccc(CCNC(=O)OCCCN2CCC3(CCC(C)CC3)C2=O)cc1 (stereo not given) | – | – | – | – | – | · | ·
COc1cc(NC(=O)C/C(C)=N/NC(=O)Cc2ccccc2)c(OC)cc1Cl | 11 | – | – | – | – | – | 11
O=C(Nc1ccc(Nc2ccccc2)cc1)c1ccc(Cl)c([N+](=O)[O-])c1 | 8.6 | – | – | – | – | 27.7 | 18.4
O=c1c2ccccc2n(Cc2ccno2)n1[C@@H](Cc1ccccc1)Cn1cc(C2CCCC2)nn1 | – | – | – | – | – | · | ·
COC(=O)C1=CN(Cc2ccc(F)cc2)C=C(C(=O)OC)C1c1ccc(O)c(OC)c1 | – | – | – | – | – | · | ·
